Compound activity as filed in PubChem BioAssay.
BoNT-F LC inh: inhibitors of Botulinum neurotoxin F light chain protease; inhibition, % at 10 µM; AID 588497; 360,000 tested, 0.22% active; Multiplex microsphere protease cleavage assay, flow cytometry; in the data active = inhibition above about 35%, passing the limit was not always enough; inconclusive = no clear call, values can overlap the other calls; note: plate controls were buffer without enzyme for full effect and enzyme alone for no effect
Bead autofluor: counter-screen for toxin protease inhibitors: compound fluorescence; compound autofluorescence counterscreen, microsphere flow cytometry; hits give high values; fluorescence intensity (no concentration beside the values); 360,000 tested, 3.1% active; in the data active = fluorescence intensity above about 16000; inconclusive = no clear call, values can overlap the other calls
BoNT-A LC inh2: BoNT A light chain protease inhibition | multiplex microsphere protease substrate cleavage, flow cytometry | inhibition, % at 10 µM | 360,000 tested, 0.17% active | AID 588499; note: plate controls were buffer without enzyme for full effect and enzyme alone for no effect
FBA Mtb inh: inhibits M. tuberculosis FBA enzyme; 360,000 tested, 2.3% active; inhibition, % at 1 µM; P9WQA3; purified M. tuberculosis FBA, fluorescence read-out; in the data active = inhibition above about 27%;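 note: 0% = vehicle and 100% = reference inhibitor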
GDH-TPI counter: counter-screen for M. tuberculosis FBA inhibitors: GDH-TPI coupled enzymes | GDH-TPI coupled enzyme counterscreen, NADH absorbance | inhibition, % at 4.8 µM | 360,000 tested, 1.2% active; in the data active = inhibition above about 30%;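 note: 0% = DMSO wells and 100% = wells lacking the enzyme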
Anthrax LF prot: anthrax lethal factor protease inhibition; multiplex microsphere protease cleavage assay, LF; P15917; inhibition, % at 10 µM; 360,000 tested, 0.12% active; AID 588501; note: plate controls were buffer without enzyme for full effect and enzyme alone for no effect
* hit, by the source's call; u = inconclusive; x = no result shown; + = active, no number. Sampled rows, rich in hits. Any-hit rate of the full collection: about 6.6%. Cut-off read from the data, not from the text of the source, unless noted: active = inhibition above about 30%; inconclusive = no clear call, values can overlap the other calls; inactive = below that.

SMILES	BoNT-F LC inh	Bead autofluor	BoNT-A LC inh2	FBA Mtb inh	GDH-TPI counter	Anthrax LF prot
Cc1ccc(O)c(CNc2nc3ccccc3n2C(C)C)c1	38*	3526	-2	2	1	-2
CC1(C)CC(=O)C(C=Nc2ccccc2)=C(O)C1	-10	2613	0	-1	27	-4
COc1ccc(-c2cn3cccnc3n2)cc1NC(=O)C1CC1	3	8365	0	11	8	-2
C=CCNc1nc2cc(-c3ccc(C(=O)N4CCOCC4)cc3)sc2c(=O)n1C	-5	2967	0	14	21	-8
O=C(NCCN1CCOCC1)c1cc(-c2ccc(Cl)cc2)on1	-5	17467*	u	2	1	-3
Cc1cc(C)c2c(=O)n(CC(=O)Nc3cccc(Cl)c3C)sc2n1	3	3362	54*	-1	1	1
CCn1nc(C)c(NC(=O)c2cc(Br)ccc2Cl)c1C	-1	19900*	0	1	-7	-5
O=C(N/N=C/c1c(O)ccc2ccccc12)c1ccc(CO)nc1	40*	3979	15	-4	4	6
OCC1(CC2CCCCO2)CCN(Cc2cccc(O)c2)CC1 (configuration not stated)	0	3466	1	1	1	-5
COc1cc(C(=S)N2CCCC2)cc(OC)c1O	-1	20756*	0	0	0	-2
CCC(=O)N(CCc1ccc(S(N)(=O)=O)cc1)C1CC(=O)N(c2ccc(OC)cc2)C1=O (configuration not stated)	2	3888	0	-3	9	-2
CN1CCN(c2nc3ccccn3c(=O)c2/C=C(\C#N)S(=O)(=O)c2ccc(Cl)cc2)CC1	-2	5507	0	1	13	-7
Cc1cc(C)cc(NC(=O)c2cc(S(=O)(=O)NCc3ccco3)ccc2F)c1	-4	21467*	-4	1	-2	-3
Cc1ccc(-c2[nH]ncc2C(=O)c2ccccc2C)c(O)c1	36*	3804	-1	1	-11	11
O=C(c1cccs1)N1C[C@@H](O)[C@H](n2cc(-c3ccc(F)cc3)nn2)C[C@@H]1c1ccccc1	-1	3723	0	-3	5	5
CCN(C(=O)CSc1nc2cc(C(=O)OC)ccc2c(=O)n1Cc1ccco1)c1cccc(C)c1	-7	16983*	-3	-3	16	-3
CC(C)CN(C(=O)COc1ccc([N+](=O)[O-])cc1)c1c(N)n(CC(C)C)c(=O)[nH]c1=O	3	3689	0	2	8	13
COc1cc2cc(C(c3nnnn3C3CCCC3)N(C)C3CCCCC3)c(=O)[nH]c2cc1OC (configuration not stated)	-1	21407*	-2	10	9	0
COc1cccc(N2CCN(c3c4c(nc5ncnn35)CCC4)CC2)c1	3	22408*	4	-1	4	0
Oc1oc(-c2ccccc2)nc1C=NCc1ccccc1	-2	7812	1	-4	49*	0
COc1ccccc1-c1nnc(SCC(=O)Nc2ccc(S(N)(=O)=O)cc2)n1C	-6	21773*	-3	0	-2	-4
CN(Cc1ccccc1)C(=O)Nc1c(Cl)cccc1Cl	5	3902	1	2	x	-3
Cc1ccc(CNCCC2=CCCCC2)cc1	-12	16821*	u	1	7	-6
O/N=C/c1c[nH]c2ccccc12	-7	2393	0	-5	-5	-1
CCOc1cc(CN2CCN(c3ccc(C(C)=O)cc3)CC2)ccc1OC	6	7952	2	3	38*	1
O=C(CN1C(=O)C2CC=CCC2C1=O)Nc1ccc(S(=O)(=O)Nc2nccs2)cc1 (configuration not stated)	-6	4945	-1	-6	-5	-3
COC(=O)C1=C(C)N(C)C(=O)NC1c1c(OC)ccc2ccccc12 (configuration not stated)	6	2984	0	3	8	16
O=C(NCc1ccco1)C1CCN(c2ccc(S(=O)(=O)N3CCOCC3)cc2[N+](=O)[O-])CC1	-5	4439	0	-3	-1	-7
CCCn1c(N)c(Sc2ccccc2[N+](=O)[O-])c(=O)n(CCC)c1=O	-2	3535	-2	-2	15	12
